In PubChem BioAssay (Tox21):
Inconclusive results are not listed. Activity calls are given as the source filed them. Unless noted, the call rests on the fitted dose curve; in most records, active means well fitted curve in the direction sought with a large enough effect in the repeat runs; inconclusive means weak or mixed curves; inactive means no such curve, though single readings can be large; an effect the other way counts as inactive or inconclusive.

Tests used:
[1] = target: Peroxisome proliferator-activated receptor delta (Homo sapiens) (UniProt Q03181); assay: qHTS assay to identify small molecule agonists of the peroxisome proliferator-activated receptor delta (PPARd) signaling pathway (AID 743212; calls by dose curve;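 further: HEK293H cells with PPARd UAS beta-lactamase reporter GeneBLAzer system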)
Chain of Peroxisome proliferator-activated receptor delta (Homo sapiens) (Q03181 whole entry, looked up): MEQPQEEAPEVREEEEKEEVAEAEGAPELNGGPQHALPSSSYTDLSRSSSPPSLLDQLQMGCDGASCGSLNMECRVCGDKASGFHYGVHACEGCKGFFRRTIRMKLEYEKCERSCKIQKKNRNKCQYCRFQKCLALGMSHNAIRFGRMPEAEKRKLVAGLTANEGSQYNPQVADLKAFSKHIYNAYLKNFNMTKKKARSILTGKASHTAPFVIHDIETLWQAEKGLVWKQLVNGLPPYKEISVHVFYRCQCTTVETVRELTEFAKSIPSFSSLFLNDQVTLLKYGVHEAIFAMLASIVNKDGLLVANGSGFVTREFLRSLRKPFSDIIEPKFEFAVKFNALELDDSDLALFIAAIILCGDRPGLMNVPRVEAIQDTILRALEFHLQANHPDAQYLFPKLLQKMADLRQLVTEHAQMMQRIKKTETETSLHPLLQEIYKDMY
Summary of the method: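 Beta-lactamase reporter read by fluorescence (LiveBLAzer B/G FRET, 2 h, room temperature). Test agents, in DMSO, incubated at 37 C with PPARd-bla HEK293H cells.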

[2] = qHTS assay to identify small molecule antagonists of the peroxisome proliferator-activated receptor delta (PPARd) signaling pathway - cell viability counter screen (AID 743213); further: nearly all actives have a fitted effect of over 50% in size
Summary of the method: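 CellTiter-Glo was added to PPARd-bla HEK293H wells following 17 h compound treatment in the presence of 300 nM L165041. Luminescence was recorded after 30 min at room temperature.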

[3] = qHTS assay to identify small molecule agonists of the farnesoid-X-receptor (FXR) signaling pathway - cell viability counter screen (AID 743218); further: nearly all actives have a fitted effect of over 45% in size
Summary of the method: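 Readout: CellTiter-Glo luminescence, 30 min RT, multiplexed after the FXR-bla FRET reading. HEK 293T FXR-UAS-bla cells received compound 5 h post-plating and were incubated 16 h at 37 C.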

[4] = qHTS assay to identify small molecule antagonists of the farnesoid-X-receptor (FXR) signaling pathway - cell viability counter screen (AID 743221; active means well fitted cell-killing curve with a large enough effect in the repeat runs, not every such curve was filed as active; further: nearly all actives have a fitted effect of over 50% in size)
Summary of the method: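 Quantitative HTS of the Tox21 10K library run in parallel with the beta-lactamase reporter read. HEK 293T cells carrying a UAS-driven bla reporter got compound and 50 uM CDCA (final) for 16 h; ATP-based luminescence followed.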

[5] = qHTS assay to identify small molecule agonists of the vitamin D receptor (VDR) signaling pathway - cell viability counter screen (AID 743224); further: series mostly up to about 63 µM; nearly all actives have a fitted effect of over 50% in size
Summary of the method: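 In parallel with the bla FRET readout, cytotoxicity toward VDR-bla cells after 16 h compound exposure was assessed by CellTiter-Glo, with luminescence recorded after a 30 min room-temperature incubation.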

[6] = qHTS assay to identify small molecule antagonists of the vitamin D receptor (VDR) signaling pathway - cell viability counter screen (AID 743225); further: nearly all actives have a fitted effect of over 50% in size
Summary of the method: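 Cells (VDR-UAS-bla HEK 293T) are plated, rested 4 h at 37C, dosed with compound and 3 nM final 1-alpha,25-dihydroxy vitamin D3, and incubated 16 h. Viability is taken from CellTiter-Glo luminescence in the reporter wells.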

[7] = qHTS assay to identify small molecule agonists of the NFkB signaling pathway (AID 1159509; active means well fitted curve in the direction sought with a large enough effect in the signal ratio in the repeat runs, not every such curve was filed as active; the % refers to the signal ratio; further: series mostly up to about 61 µM)
Summary of the method: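 Beta-lactamase reporter assay run in quantitative high-throughput format on an NF-kB-responsive ME-180 line, with 5 hr compound treatment and a FRET-based blue/green fluorescence readout.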

[8] = qHTS assay to identify small molecule agonists of the NFkB signaling pathway - cell viability counter screen (AID 1159515; calls by dose curve; further: series mostly up to about 61 µM; nearly all actives have a fitted effect of over 55% in size)
Summary of the method: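 Plate 2,000 NFkB-bla ME-180 cells/well; incubate overnight. Add compounds, 5 hr at 37 C. Add FRET substrate, 1.5 hr RT. Add CellTiter-Glo, 30 min RT; read luminescence.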

[9] = qHTS assay to identify small molecule agonists of the endoplasmic reticulum stress response signaling pathway - cell viability counter screen (AID 1159517; calls by dose curve)
Summary of the method: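 Cytotoxicity of test compounds toward ESRE-bla HeLa cells was assessed after 5 hr exposure. The luminescent CellTiter-Glo signal was measured 30 min after reagent addition.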

[10] = qHTS assay to identify small molecule antagonists of the retinoid-related orphan receptor gamma (ROR-gamma) signaling pathway - cell viability counter screen (AID 1159520); further: nearly all actives have a fitted effect of over 50% in size
Summary of the method: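 Tet-on ROR gamma CHO cells (1,000/well) were plated 4 hr, given compounds in DMSO for 2 hr at 37 C, then induced with 1 uM final doxycycline for 16 hr. Viability was read as ATP by CellTiter-Glo luminescence after 30 min.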

[11] = target: Nuclear receptor ROR-gamma (Homo sapiens) (UniProt P51449); assay: qHTS assay to identify small molecule antagonists of the retinoid-related orphan receptor gamma (ROR-gamma) signaling pathway (AID 1159521; further: nearly all actives have a fitted effect of over 50% in size; further: potency means the concentration at half of the fitted maximal effect)
Summary of the method: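 RORγ antagonism is scored from reduced reporter luminescence in Tet-on CHO cells. Induction used 1 uM final doxycycline hyclate for 16 h at 37 C, following a 2 h compound exposure.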

[12] = qHTS assay to identify small molecule agonists of the AP-1 signaling pathway - cell viability counter screen (AID 1159525; calls by dose curve; further: nearly all actives have a fitted effect of over 55% in size)
Summary of the method: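 Each titration point was normalised to DMSO and tetra n-octyl ammonium bromide controls. The read was Cell Titer Glo luminescence after 30 min at RT, following 5 h compound exposure of ME-180 AP-1-bla cells at 37 °C.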

[13] = qHTS assay to identify small molecule agonists of the AP-1 signaling pathway (AID 1159526; calls by dose curve)
[14] = qHTS assay to identify small molecule agonists of the peroxisome proliferator-activated receptor delta (PPARd) signaling pathway - cell viability counter screen (AID 743211); further: nearly all actives have a fitted effect of over 55% in size
Summary of the method: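 Viability of GeneBLAzer PPARd UAS-bla HEK293H cells was assessed after 17 h compound incubation at 37C, using CellTiter-Glo reagent added after the reporter read and luminescence recorded 30 min later.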

[15] = target: Vitamin D3 receptor (Homo sapiens) (UniProt P11473); assay: qHTS assay to identify small molecule antagonists of the vitamin D receptor (VDR) signaling pathway (AID 743223; active means well fitted inhibition curve with a large enough effect in the signal ratio in the repeat runs, not every such curve was filed as active; the % refers to the signal ratio)
Chain of Vitamin D3 receptor (Homo sapiens) (P11473 whole entry, looked up): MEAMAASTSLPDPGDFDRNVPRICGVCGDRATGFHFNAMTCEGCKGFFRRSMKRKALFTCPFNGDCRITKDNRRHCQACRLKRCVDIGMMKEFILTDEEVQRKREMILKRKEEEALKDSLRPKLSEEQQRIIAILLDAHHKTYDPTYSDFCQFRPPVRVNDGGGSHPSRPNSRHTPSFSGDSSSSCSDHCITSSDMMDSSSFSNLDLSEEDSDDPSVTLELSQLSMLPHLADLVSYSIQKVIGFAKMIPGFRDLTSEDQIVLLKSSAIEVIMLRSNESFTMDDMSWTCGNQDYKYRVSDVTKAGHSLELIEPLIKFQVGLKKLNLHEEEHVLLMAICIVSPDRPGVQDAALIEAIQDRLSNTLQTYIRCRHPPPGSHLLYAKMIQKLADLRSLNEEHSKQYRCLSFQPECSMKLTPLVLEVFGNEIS
Summary of the method: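 Fluorescence from LiveBLAzer B/G FRET substrate, read after 2 h at room temperature, reflects beta-lactamase reporter activity in VDR-bla cells treated 16 h at 37C with compounds and agonist 1alpha,25-dihydroxyvitamin D3 (3 nM final).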

[16] = target: Peroxisome proliferator-activated receptor delta (Homo sapiens) (UniProt Q03181); assay: qHTS assay to identify small molecule antagonists of the peroxisome proliferator-activated receptor delta (PPARd) signaling pathway (AID 743215; active means well fitted inhibition curve with a large enough effect in the signal ratio in the repeat runs, not every such curve was filed as active; the % refers to the signal ratio;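 further: cells stimulated with agonist L165041 at 300 nM final during compound exposure; series mostly up to about 62 µM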)
Summary of the method: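 Fluorescence from cleaved LiveBLAzer B/G FRET substrate (2 h, room temperature) reports PPARd-driven beta-lactamase in HEK293H UAS-bla cells. Cells had been treated 17 h at 37 C with compound plus 300 nM final L165041.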

[17] = target: Bile acid receptor (Homo sapiens) (UniProt Q96RI1); assay: qHTS assay to identify small molecule antagonists of the farnesoid-X-receptor (FXR) signaling pathway (AID 743217; active means well fitted inhibition curve with a large enough effect in the signal ratio in the repeat runs, not every such curve was filed as active; the % refers to the signal ratio)
Chain of Bile acid receptor (Homo sapiens) (Q96RI1 whole entry, looked up): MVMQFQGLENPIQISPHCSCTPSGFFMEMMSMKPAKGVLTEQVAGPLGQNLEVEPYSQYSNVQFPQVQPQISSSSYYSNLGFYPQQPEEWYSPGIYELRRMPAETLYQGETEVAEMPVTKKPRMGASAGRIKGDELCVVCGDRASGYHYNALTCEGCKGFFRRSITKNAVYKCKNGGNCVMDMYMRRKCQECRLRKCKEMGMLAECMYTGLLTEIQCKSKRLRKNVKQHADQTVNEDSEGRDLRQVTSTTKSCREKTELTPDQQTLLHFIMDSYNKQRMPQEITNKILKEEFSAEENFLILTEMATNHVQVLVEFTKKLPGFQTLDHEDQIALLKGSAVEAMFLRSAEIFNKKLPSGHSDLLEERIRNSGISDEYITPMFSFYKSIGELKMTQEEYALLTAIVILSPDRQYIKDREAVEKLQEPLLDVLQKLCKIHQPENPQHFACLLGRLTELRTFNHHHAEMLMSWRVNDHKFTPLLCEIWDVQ
Summary of the method: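 FRET fluorescence after 2 h room-temperature LiveBLAzer loading gives the readout. Prior step: FXR-bla HEK 293T cells, seeded and incubated 5 h, received test compounds plus 50 uM final CDCA for 16 h at 37 °C.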

[18] = target: Bile acid receptor (Homo sapiens) (UniProt Q96RI1); assay: qHTS assay to identify small molecule agonists of the farnesoid-X-receptor (FXR) signaling pathway (AID 743220; active means well fitted activation curve with a large enough effect in the signal ratio in the repeat runs, not every such curve was filed as active; the % refers to the signal ratio)
Summary of the method: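 FXR-UAS-bla HEK 293T cells carrying a UAS-driven beta-lactamase reporter were plated for 5 h at 37C/5% CO2, then exposed to DMSO-dissolved Tox21 10K compounds for 16 h at 37C. A LiveBLAzer B/G FRET substrate was loaded for 2 h at room temperature before fluorescence reading.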

[19] = target: Vitamin D3 receptor (Homo sapiens) (UniProt P11473); assay: qHTS assay to identify small molecule agonists of the vitamin D receptor (VDR) signaling pathway (AID 743222; calls by dose curve)
Summary of the method: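 Following 4 h attachment at 37C, VDR-bla cells (2,000 per well) received DMSO-dissolved compounds or controls. After 16 h incubation, LiveBLAzer B/G FRET substrate was added and fluorescence read 2 h later at room temperature.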

Measured: Potency

COc1ccc(-n2nc(C(F)F)cc2-c2ccc(S(C)=O)cc2)cc1 (stereo unspecified)
inactive: [1] | [2] | [3] | [4] | [5] | [6] | [7] | [8] | [9] | [10] | [11] | [12] | [13]

CCOC(=O)N1CCC(Nc2ccc(Cl)cc2N)CC1
inactive: [14] | [2] | [3] | [4] | [15] | [6] | [7] | [8] | [9] | [10] | [11] | [12] | [13]

CC(CCc1ccc(O)cc1)NCCc1ccc(O)c(O)c1 (stereo unspecified)
inactive: [14] | [1] | [16] | [17] | [3] | [18] | [4] | [5] | [6] | [7] | [8] | [9] | [11] | [12] | [13]

CCOC(=O)c1c(N)sc2c1CCN(Cc1ccccc1)C2
inactive: [2] | [3] | [4] | [15] | [5] | [7] | [8] | [9] | [10] | [11] | [12] | [13]

SCCc1cnccn1
inactive: [2] | [3] | [4] | [6] | [7] | [8] | [9] | [10] | [11] | [12] | [13]

CC(C(=O)O)c1ccc(C(=O)c2cccs2)cc1 (stereo unspecified)
inactive: [14] | [2] | [3] | [4] | [19] | [15] | [6] | [7] | [8] | [9] | [10] | [11] | [12] | [13]

CC12CC3CC(C)(C1)CC(N)(C3)C2
inactive: [14] | [2] | [3] | [4] | [19] | [6] | [7] | [8] | [9] | [10] | [11] | [12] | [13]

O=C1c2ccccc2C(=O)c2c(O)ccc(O)c21
inactive: [14] | [2] | [3] | [4] | [15] | [7] | [8] | [9] | [11] | [12] | [13]

O=[N+]([O-])C1(Br)COCOC1
active: [11] 24.3 µM
inactive: [3] | [18] | [4] | [19] | [6] | [7] | [8] | [9] | [12] | [13]

CC(C)C(=O)OCCOc1ccccc1
inactive: [14] | [1] | [16] | [4] | [19] | [5] | [6] | [7] | [8] | [10] | [11] | [12] | [13]
